From PubChem BioAssay (Tox21)
Results filed as inconclusive are left out. A number with no mark means an inactive call. Activity calls are given as the source filed them. Calls follow the shape of the dose curve; as a rule, active = well fitted activation curve with a large enough effect in the repeat runs; inconclusive = weak or mixed curves; inactive = no such curve, though single readings can be large or run the other way.

target: Nuclear receptor subfamily 1 group I member 3 (Homo sapiens) (UniProt Q14994); test: qHTS assay to identify small molecule agonists of the constitutive androstane receptor (CAR) signaling pathway (AID 1224839); settings: HepG2 hCAR CYP2B6-luciferase, agonist mode, 24 h; series mostly up to 42.5 µM; activation: at the top concentration; also: nearly all actives have a fitted effect of over 15% in size;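 as to activation: HepG2 cells stably carrying human CAR and a CYP2B6 luciferase reporter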
Sequence (Q14994 whole entry, looked up): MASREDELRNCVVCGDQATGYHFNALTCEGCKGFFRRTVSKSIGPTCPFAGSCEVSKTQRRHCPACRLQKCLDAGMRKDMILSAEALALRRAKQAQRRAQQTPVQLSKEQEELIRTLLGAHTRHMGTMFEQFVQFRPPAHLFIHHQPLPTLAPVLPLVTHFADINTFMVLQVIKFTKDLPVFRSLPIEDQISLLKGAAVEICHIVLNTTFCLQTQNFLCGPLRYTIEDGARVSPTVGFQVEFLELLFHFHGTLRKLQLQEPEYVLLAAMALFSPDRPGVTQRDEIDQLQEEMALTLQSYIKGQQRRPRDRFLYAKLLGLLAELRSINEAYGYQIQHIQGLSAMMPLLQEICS
Excerpt: National Center for Advancing Translational Sciences [NCATS] NIH Chemical Genomics Center [NCGC] U.S. Environmental Protection Agency [EPA] National Institutes of Environmental Health Sciences [NIEHS] National Toxicology Program [NTP] Assay overview: The constitutive androstane receptor (CAR) is a nuclear receptor which regulates multiple drug metabolizing enzymes (DMEs) and transporters. Activating CAR will generally increase the transcription and subsequent translation of CYP2B6 and CYP3A4. These two DMEs represent about 50% of the drug metabolizing potential in the body. […] Recently, there have also been studies performed indicating CARs role in energy metabolism and cancer therapy. Therefore, inducing CARs activity could have a potential effect on diabetes and cancer. Identifying environmental toxins and compounds which modulate CAR, through the use of the Tox21 10K compound collection, will be an important step in determining the toxicity and potential therapeutic effects these factors will have on the human body.
Assay Protocol Summary: A double-stable (hCAR and CYP2B6-2.2kb) transfected cell line, derived from human hepatoma (HepG2) cells, was utilized for the duration of the quantitative high-throughput screens. The HepG2-CYP2B6-hCAR cells suspended in DMEM culture medium supplemented with 10% FBS, 5 ug/mL blasticidin, 0.5 mg/mL geneticin, 100 U/mL penicillin and 100 ug/mL streptomycin were dispensed at 2500 cells/4 uL/well in 1536-well white solid bottom plates using a Multidrop Combi. After the assay plates were incubated at 37 C/5% CO2 for 4 hrs, 23 nL of compounds at 15 concentrations (from 5-48 columns) or positive control (from 1 to 4 columns) were transferred to the assay plates using a Pintool station. One uL of PK11195, was added using a Flying Reagent Dispenser to generate a final concentration of 0.75 uM PK11195 inside each well. After a 24 hr incubation period at 37 C/5% CO2, four uL of ONE-Glo reagent was added into the assay plates using a Flying Reagent Dispenser. After a 30 min incubation period at room temperature, the luminescence intensity in the assay plates was measured using a ViewLux plate reader.
% is scaled to controls: 0 for no effect and ±100 for the full control effect; potency is read from the fitted curve at half-maximal effect.

Row | SMILES | activation | Potency
1 | O=C1c2ccccc2S(=O)(=O)N1CCCCN1CCN(c2ncccn2)CC1 | -0.903% | –
2 | O=C(O)c1ccc(S(=O)(=O)O)cc1C(=O)O | 0.49% [at 92.4 µM] | –
3 | CCCCCCCCCCCCCCOS(=O)(=O)O | -2.51% [at 92.4 µM] | –
4 | CCOc1ccc(N)c([N+](=O)[O-])c1 | -0.362% [at 92.4 µM] | –
5 | O=S(c1cc(Cl)cc(Cl)c1O)c1cc(Cl)cc(Cl)c1O | -6.19% | –
6 | CC1(c2ccccc2)OC(C(=O)O)=CC1=O (stereo not given) | -0.945% | –
7 | CC(=O)c1ccc2c(c1)N(CCCN(C)C)c1ccccc1S2 | -3.83% | –
8 | O=C(O)c1nc(Cl)c(Cl)c(Cl)c1Cl | – | 17.2 µM (active)
9 | CCO[Si](CCCCl)(OCC)OCC | -0.787% [at 92.4 µM] | –
10 | C[Si](C)(CCCN)O[Si](C)(C)CCCN | -2.16% [at 92.4 µM] | –
11 | CC(C)Nc1ccc(NC(C)C)c2c1C(=O)c1ccccc1C2=O | -4.08% | –
12 | Nc1ccccc1S(=O)(=O)c1ccccc1 | – | 68.6 µM (active)
13 | CCOC(=O)NCCOc1ccc(Oc2ccccc2)cc1 | – | 48.6 µM (active)
14 | Cc1oc(-c2ccccc2)nc1CCOc1cccc2c1ccn2CCC(=O)O | 2.7% [at 92.4 µM] | –
15 | CC(=O)c1ccc2c(c1)N(CCCN1CCC(CCO)CC1)c1ccccc1S2 | -4.74% | –
16 | CC1CCC(=O)C1=O (stereo not given) | -1.19% [at 92.4 µM] | –
17 | CCCCCCCCCc1ccc(OCCOCCO)cc1 | -3.27% | –
18 | CCc1c(C(=O)NN2CCCCC2)nn(-c2ccc(Cl)cc2Cl)c1-c1ccc(Br)cc1 | -9.07% [at 92.4 µM] | –
19 | O=CC1CC=CCC1 (stereo not given) | 0% [at 92.4 µM] | –
20 | CC(C)(C)Cl | 0.768% [at 92.4 µM] | –

Row | SMILES | activation | Potency
21 | CCc1cc(C2=C(C(=O)O)N(c3ccccc3C(F)(F)F)S(=O)(=O)c3ccccc32)cc2c1OCO2 | -1.85% [at 92.4 µM] | –
22 | CCN(CC)CCOC(=O)C(c1ccccc1)C1CCCCC1 (stereo not given) | 4.87% | –
23 | CCCCCCCCCCCCCCCCOS(=O)(=O)O | -4.2% | –
24 | CC(C)(COC(=O)c1ccccc1)COC(=O)c1ccccc1 | 1.16% [at 92.4 µM] | –
25 | C=C(C)C(=O)OCCO | -2.34% [at 92.4 µM] | –
26 | O=C(O)c1ccc(-n2nc(-c3ccccc3O)nc2-c2ccccc2O)cc1 | 3.59% | –
27 | CC1OC(=O)C(C)OC1=O (stereo not given) | -2.52% [at 92.4 µM] | –
28 | CN1CCC(=C2c3ccccc3Sc3ccccc32)CC1 | -1.31% | –
29 | O[C@@H](COc1cccc2ncccc12)CN1CCN(C2c3ccccc3[C@@H]3[C@H](c4ccccc42)C3(F)F)CC1 (stereo not given in full) | 11.8% | –
30 | O=C1CCC(=O)O1 | -0.985% [at 92.4 µM] | –
31 | CNC(=O)CN(CCN(CCN(CC(=O)[O-])CC(=O)NC)CC(=O)[O-])CC(=O)[O-].O.[Gd+3] | 0.624% | –
32 | CCCCCCOC(=O)NC(=N)c1ccc(NCc2nc3cc(C(=O)N(CCC(=O)OCC)c4ccccn4)ccc3n2C)cc1 | 3.01% | –
33 | CCC(CC)Nc1ccc(C)c(C)c1 | 2.47% [at 92.4 µM] | –
34 | C/C=C/C(=O)CC | 1.56% [at 19 µM] | –
35 | OCCN1CCN(CCCN2c3ccccc3C=Cc3ccccc32)CC1 | -2.76% | –
36 | COc1cc(C(=O)OCCCN2CCCN(CCCOC(=O)c3cc(OC)c(OC)c(OC)c3)CC2)cc(OC)c1OC | 0.0779% | –
37 | c1ccc(CNCCNCc2ccccc2)cc1 | -2.06% | –
38 | CN(C)CCOC(c1ccccc1)c1ccc(Br)cc1 (stereo not given) | -0.0184% | –
39 | C=CC1CC2C=CC1C2 (stereo not given) | -2.16% [at 92.4 µM] | –
40 | CCCCCCCCCCCc1ccccc1 | 0.142% [at 92.4 µM] | –
